PubChem BioAssay (NCI)
About 83,000 compounds went through this panel and 20% of them were active in at least one assay; those are over-represented in the sample as a whole.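 Step 1: grow cells in 96-well plates. Step 2: add test compound at a single concentration. Step 3: incubate 48 h. Step 4: record percent growth.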 Values without a mark were called inactive. Activity calls are given as the source filed them. How the source made its calls: active means growth percent below 10; inactive means the rest.

How the values were obtained:
Assay in all cases: NCI-60 one-dose screen, 48 h (100 = growth as untreated, 0 = no growth, -100 = all killed)
Settings in all cases: 10 µM
SK-MEL-2 melanoma = test system: SK-MEL-2 melanoma
EKVX NSCLC = test system: EKVX NSCLC
SN12C renal = test system: SN12C renal
UO-31 renal = test system: UO-31 renal
TK-10 renal = test system: TK-10 renal
ACHN renal = test system: ACHN renal
CAKI-1 renal = test system: CAKI-1 renal
A498 renal = test system: A498 renal
CCRF-CEM leukemia = test system: CCRF-CEM leukemia
MOLT-4 leukemia = test system: MOLT-4 leukemia
SR leukemia = test system: SR leukemia
RPMI-8226 leukemia = test system: RPMI-8226 leukemia
OVCAR-8 ovarian = test system: OVCAR-8 ovarian
OVCAR-4 ovarian = test system: OVCAR-4 ovarian
SK-OV-3 ovarian = test system: SK-OV-3 ovarian
IGROV1 ovarian = test system: IGROV1 ovarian
OVCAR-3 ovarian = test system: OVCAR-3 ovarian
HS 578T breast = test system: HS 578T breast
NCI/ADR-RES ovarian = test system: NCI/ADR-RES ovarian
OVCAR-5 ovarian = test system: OVCAR-5 ovarian

| Structure (SMILES) | growth (SK-MEL-2 melanoma) | growth (EKVX NSCLC) | growth (SN12C renal) | growth (UO-31 renal) | growth (TK-10 renal) | growth (ACHN renal) | growth (CAKI-1 renal) | growth (A498 renal) | growth (CCRF-CEM leukemia) | growth (MOLT-4 leukemia) | growth (SR leukemia) | growth (RPMI-8226 leukemia) | growth (OVCAR-8 ovarian) | growth (OVCAR-4 ovarian) | growth (SK-OV-3 ovarian) | growth (IGROV1 ovarian) | growth (OVCAR-3 ovarian) | growth (HS 578T breast) | growth (NCI/ADR-RES ovarian) | growth (OVCAR-5 ovarian) |
| --- | --- | --- | --- | --- | --- | --- | --- | --- | --- | --- | --- | --- | --- | --- | --- | --- | --- | --- | --- | --- |
| O=C(N=Nc1c(O)[nH]c2ccc(Br)cc12)c1ccc2nc(-c3ccccc3)[nH]c2c1 | -89.7% (active) | -4.61% (active) | -94.4% (active) | 27.3% | -25.5% (active) | -47.3% (active) | 16.8% | -55.3% (active) | -16% (active) | -29% (active) | -5.76% (active) | -4.88% (active) | -94.5% (active) | -92.1% (active) | -54.9% (active) | -39% (active) | -69.7% (active) | -25.9% (active) | 76.7% | – |
| Cc1noc2c(Cc3ccccc3)nn(CC(=O)N/N=C/c3ccc(Br)cc3)c(=O)c12 | 106% | 65.8% | 8.51% (active) | -32.3% (active) | 17.8% | 6.21% (active) | 58.4% | -62.4% (active) | 96.8% | 93.9% | 90.6% | 78.6% | 9.24% (active) | -61.9% (active) | 43.8% | 53.4% | -33.6% (active) | – | 58% | 62.5% |
| CC(=O)NS(=O)(=O)c1ccc(NC(=O)CSC2=NC(c3ccccc3)C(C(C)=O)=C(C)N2)cc1 (stereo not given) | 115% | 104% | 111% | 91.5% | 116% | 111% | 99.4% | 133% | 95.4% | 109% | 101% | 96% | 115% | 113% | 100% | 108% | 133% | 107% | 99.6% | – |
| OCCNc1oc(-c2ccccc2)nc1[P+](c1ccccc1)(c1ccccc1)c1ccccc1 | -31.8% (active) | 23.8% | 2.4% (active) | 71.8% | 32.4% | 84.4% | 75.1% | 74.6% | 9.78% (active) | 10.2% | 1.42% (active) | 3.91% (active) | 7.35% (active) | 10.2% | -3.42% (active) | -12.9% (active) | -9.22% (active) | -3.9% (active) | 99% | 31.2% |
| Cc1ccc(/C(N)=N/c2sc(-c3ccccc3)nc2-c2ccccc2)cc1 | 90.7% | 74.2% | 77.8% | 69.9% | 100% | 76.3% | 59.8% | 91.1% | 26.7% | 51.5% | 63.1% | 59.9% | 91.4% | 72% | 87.1% | 94.3% | 84.7% | 95% | 89.9% | 84.1% |
| C=C[C@@]12CN3CC[C@]1(O)[C@@](C(=O)OC)(CO2)c1[nH]c2ccccc2c1C3 | 86.1% | 53.5% | 67.5% | 69.5% | 97% | 73.6% | 70.1% | 81.8% | 55.3% | 76.7% | 75.5% | 46.9% | 62.8% | 62.3% | 115% | 95.2% | 61.6% | 80.5% | 49.1% | – |
| CCN1CCN(Cc2ccc(C(=O)Nc3cccc(-c4cn(-c5ccc6oc(=O)ccc6c5)nn4)c3)cc2C(F)(F)F)CC1 | 66.1% | -100% (active) | -100% (active) | -100% (active) | -100% (active) | -100% (active) | 8.59% (active) | -100% (active) | -21% (active) | -29.8% (active) | -51.6% (active) | -40.7% (active) | -100% (active) | -100% (active) | 25.4% | -100% (active) | -100% (active) | -21.6% (active) | -100% (active) | -100% (active) |
| CCOC(=O)c1c(CSc2ccccc2)n(C)c2cc(CN(C)C)c(O)c(CN(C)C)c12 | 77.5% | 36.9% | 27.2% | 28% | 75.9% | 59% | 57.8% | 118% | 42.7% | 49% | 21.4% | 28.5% | 30.4% | 36.5% | 87% | 25.4% | 13.8% | 44.3% | 76.4% | – |
| N#Cc1ccc(-c2nn(-c3ccc(C(=O)O)cc3)cc2CNc2cc(Cl)cc(C(F)(F)F)c2)cc1 | 8.11% (active) | 22.8% | 18.4% | 25% | 63.5% | 17.3% | 20.8% | 39.8% | 5.2% (active) | 6.25% (active) | 1.72% (active) | 1.01% (active) | 20.1% | 27.8% | 55.2% | 34.7% | 22% | – | 1.78% (active) | 59.8% |
| CN(C(=O)c1ccc(C(C)(C)C)cc1)c1sc2c(c1C#N)CCC(=O)C2 | 97.7% | 68.9% | 17.1% | -98.5% (active) | 23% | -45.8% (active) | 36.9% | 97.6% | 8.93% (active) | 29.8% | 13.7% | 9.38% (active) | 5.3% (active) | 1.97% (active) | 101% | -34.4% (active) | -69.7% (active) | 11.8% | -35.1% (active) | – |
| COc1ccc2cc([C@H](C)C(=O)NCc3ccccc3)ccc2c1 | 31% | 42.5% | 33.5% | 46.3% | 65.7% | 54.9% | 34.7% | 63.1% | 31% | 47% | 29.8% | 25.1% | 32.7% | 53.5% | 40.6% | 46.9% | 19.9% | 16.8% | -10% (active) | – |
| O=c1c2ccccc2nc(COc2ccccc2)n1/N=C/c1ccc(N2CCCC2)cc1 | 104% | 88% | 88.7% | 69.8% | 99.5% | 92.3% | 91.5% | 109% | 78.2% | 78.1% | 73.9% | 64.1% | 99% | 81.8% | 113% | 97.2% | 105% | 94.8% | 94.3% | – |
| CCCCOc1ccc(Nc2nc3ccccc3nc2Nc2ccc(OCCCC)cc2)cc1 | 99.5% | 82.2% | 95.9% | 85.3% | 91.9% | 97.7% | 91.8% | 105% | 69.1% | 68.3% | 80.1% | 57.8% | 92.3% | 93.6% | 106% | 108% | 68.9% | 103% | 94.3% | – |
| N#Cc1c(NC(=O)c2ccc(C(F)(F)F)cc2)sc2c1CCC(=O)C2 | -57.9% (active) | -42.6% (active) | -31.9% (active) | -99.9% (active) | -53.7% (active) | -100% (active) | -21.7% (active) | 2.58% (active) | 7.92% (active) | 9.79% (active) | 11.3% | 7.34% (active) | – | -24.6% (active) | -54.1% (active) | -79.3% (active) | -92.9% (active) | -27.1% (active) | -44.8% (active) | -80.6% (active) |
| O=C(Nc1cccc(C(F)(F)F)c1)c1cncc(C#Cc2cnc3ccc(N4CCOCC4)nn23)c1 | -26.3% (active) | -22.3% (active) | 4.67% (active) | -31.7% (active) | 27.3% | 3.28% (active) | 6.18% (active) | -87.8% (active) | 10.6% | 3.44% (active) | -1.17% (active) | – | – | 12.7% | 3.44% (active) | 1.76% (active) | -23.6% (active) | -22.4% (active) | – | 1.83% (active) |
| COc1ccc2[nH]c(=O)c(CSc3nccc(-c4ccc(Cl)cc4)n3)cc2c1 | 42.9% | 7.4% (active) | 34.4% | 7.11% (active) | 19.6% | -46.2% (active) | -75.9% (active) | 45.5% | 32.6% | 22% | – | 17.6% | -10.4% (active) | 36.3% | 42.1% | 60.9% | 44.8% | 37.2% | 12.2% | 50.9% |
